# Several values for one entry are separate records, joined by “and”; a condition that tells them apart may be missing. Equal values may be shown once. Activity calls are given as the source filed them.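 How the source made its calls: active means calcium retention capacity relative to untreated control above about 1.1 ratio (limit read from the data); inactive means the rest.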
# Assay: mtPTP inhibition via calcium retention, dose response, biochemical, dry powder samples, uHTS hits, Calcium Green-5N (AID 743360)
# Details: isolated mitochondria, Ca retention capacity
row,SMILES,CRC/CRC0 ratio at 12.5 uM (higher = more inhibition)
1,O=C(Nc1cccc(Cl)c1)c1cc(-c2cccc(O)c2)on1,5.47 (active) and 7.74 (active)
2,COc1cccc(-c2cc(C(=O)Nc3cc(Cl)ccc3C)no2)c1,1.08 (inactive)
3,O=C(Nc1ccc(CN2CCCCC2)cc1)c1cccc(Cl)c1,1.16 (active)
4,O=S(=O)(Nc1ccc(CN2CCCCC2)cc1)c1cccc(Cl)c1,1.03 (inactive)
5,CN1CCN(Cc2ccc(NS(=O)(=O)c3cc(Cl)cc(Cl)c3)cc2)CC1,1.1 (inactive)
6,COc1ccc(Cl)c(C(=O)Nc2ccc(CCN3CCN(C(=O)OC(C)(C)C)CC3)cc2)c1,1.11 (active)
7,COc1ccc(/C=C/C(=O)Nc2cccc(Cl)c2)cc1O,6.53 (active)
8,O=C(Nc1ccc(CN2CCCCC2)cc1)c1cc(Cl)ccc1O,1.1 (active)
9,COc1ccc(Cl)c(C(=O)Nc2ccc(CCN3CCCCC3)cc2)c1,> 1 (inactive)
10,O=C(Nc1ccc(N2CCCCC2)cc1)c1cccc(OCc2ccccc2)c1,1.01 (inactive)
11,CN1CCN(Cc2ccc(NC(=O)c3cccc(OCc4ccccc4)c3)cc2)CC1,2.26 (active)
12,O=S(=O)(Nc1ccc(CCN2CCCCC2)cc1)c1cc(Cl)cc(Cl)c1,1.17 (active)
13,Cc1cc(NC(=O)c2ccc(-n3cnnc3)cc2)no1,> 1 (inactive)
14,COc1ccc(Cl)cc1S(=O)(=O)Nc1ccc(CCN2CCCCC2)cc1,1.07 (inactive)
15,COc1ccc(Cl)cc1C(=O)Nc1ccc(CN2CCNCC2)cc1,1.65 (active)
16,Cc1ccc(NC(=O)c2cc(-c3cccc(O)c3)on2)cc1Cl,2.58 (active)
17,O=S(=O)(Nc1ccc(CCN2CCCCC2)cc1)c1cccc(Cl)c1,1.12 (active)
